7 sequences from the supplement of paper PMC6555819 can be followed below.

Holding throughout (assay): PBM binding z-score (relative to random genomic background probes); higher = stronger binding; sequences stand for … in GC…GCGATTGACAGCGTAGAATGAAGG
Assay [1] deals with FXR:RXRa (NR concentration 270 nM, RXRa partner concentration 90 nM). In short, it runs like this: (§1)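 Binding buffer was PBS pH 7.4 with 2% milk, 0.02% Triton X-100, 1 mM DTT, 0.2 mg/mL BSA and 0.4 mg/ml salmon testes DNA. In it, ligand-free nuclear receptor dimers were incubated 1 h on custom Agilent 4×180K protein-binding microarrays carrying double-stranded probes. Antibodies against each partner (one per run) detected binding, and z-scores were calculated against random background probes after regression normalization of scanned fluorescence.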

Assay [2] has as its system LXRa:RXRa (NR concentration 270 nM, RXRa partner concentration 90 nM). In a few lines: as §1
Assay [3] concerns LXRa homodimer (NR concentration 270 nM). In a few lines: as §1
Assay [4] deals with LXRb:RXRa (NR concentration 270 nM, RXRa partner concentration 90 nM). In a few lines:
as §1

Assay [5] deals with LXRb homodimer (NR concentration 270 nM). In a few lines: as §1
Assay [6] relates to PPARa:RXRa (NR concentration 270 nM, RXRa partner concentration 90 nM). In a few lines:
as §1

For assay [7], the system named is PPARg:RXRa (NR concentration 180 nM, RXRa partner concentration 90 nM). In short, it runs like this:
as §1

In assay [8] the test system is PPARg:RXRa 270nM:90nM, anti-RXR (NR concentration 270 nM, RXRa partner concentration 90 nM). In short, it runs like this: as §1
The subject of assay [9] is PPARg:RXRa 30nM:10nM, anti-RXR (NR concentration 30 nM, RXRa partner concentration 10 nM). In short, it runs like this: as §1
The test system of assay [10] is PPARg:RXRa 90nM:30nM, anti-RXR (NR concentration 90 nM, RXRa partner concentration 30 nM). In a few lines: as §1
Assay [11] concerns PPARg:RXRa DBDmut IVT, anti-RXR (DBD mutation: RXRa K156A/R161A, NR concentration 270 nM, RXRa partner concentration 90 nM). In short, it runs like this:
as §1

Assay [12] concerns PPARg:RXRa IVT, anti-PPARg (NR concentration 270 nM, RXRa partner concentration 90 nM). In short, it runs like this:
as §1

Assay [13] has as its system PPARg DBDmut:RXRa IVT, anti-PPARg (DBD mutation: PPARg1 K132A/R137A, NR concentration 270 nM, RXRa partner concentration 90 nM). In short, it runs like this: as §1
Assay [14] relates to PPARg DBDmut IVT, anti-PPARg (DBD mutation: PPARg1 K132A/R137A, NR concentration 270 nM). In short, it runs like this:
as §1

For assay [15], the system named is PPARg homodimer (NR concentration 180 nM). In short, it runs like this:
as §1

The test system of assay [16] is PXR:RXRa (NR concentration 270 nM, RXRa partner concentration 90 nM). In a few lines: as §1
Assay [17] deals with PXR homodimer (NR concentration 270 nM). In a few lines: as §1
Assay [18] relates to RARa:RXR (NR concentration 270 nM, RXRa partner concentration 90 nM). In a few lines:
as §1

Assay [19] deals with RARa homodimer (NR concentration 270 nM). In short, it runs like this:
as §1

The test system of assay [20] is RARb:RXRa (NR concentration 270 nM, RXRa partner concentration 90 nM). In short, it runs like this: as §1

For ATATGTATGTTACATCCGGGTCATTCAGGCTATG, the PBM binding z-score in assay [1] worked out at 1.15; in assay [2] it was 1.58; in [3], 0.696; in assay [4], 2.06; in [5], 0.763; in [6], 2.94. Besides, the PBM binding z-score in assay [7] amounted to 1.75; in assay [8], 1.55; in assay [9] it was 0.754; in assay [10], 1.22; in assay [11], 3.22; in [12], 3.46. Besides, the PBM binding z-score was determined as 1.61 in assay [13]; 1.67 in assay [14]; 1.16 in assay [15]; 2.54 in [16]; 1.37 in assay [17]; 2.59 in [18]. Further, the PBM binding z-score in assay [19] was determined as 0.761; in assay [20] it was 1.52.
ACTAGCAGGGCAAGGGTCACTCAAGATTAGTCCG: the PBM binding z-score is 2.88 in [1]; 2.84 in assay [2]; 0.175 in assay [3]; 2.76 in [4]; -0.693 in assay [5]; 4.79 in assay [6]. Also, the PBM binding z-score worked out at 8.91 in [7]; 7.48 in assay [8]; 7.19 in assay [9]; 7.64 in [10]; 2.1 in [11]; 4.69 in assay [12]. The PBM binding z-score is -0.137 in assay [13]; -0.877 in assay [14]; 1.91 in [15]; 3.4 in assay [16]; -0.121 in assay [17]; 4.49 in [18]. In addition, the PBM binding z-score in [19] worked out at 0.318; in [20], 3.46.
On to ATATTTAGGTTATCGGGTCATTCAGTTTGCGCAT, for which the PBM binding z-score turned out to be 3.46 in assay [1]; 3.38 in [2]; 3.11 in [3]; 3.44 in [4]; 2.37 in assay [5]; 4.75 in [6]. The PBM binding z-score turned out to be 5.55 in assay [7]; 5.51 in assay [8]; 3 in [9]; 4.66 in [10]; 6.89 in assay [11]; 6.64 in [12]. For the same sequence, the PBM binding z-score in assay [13] was found to be 4.67; in assay [14], 4.42; in assay [15] it was 4.15; in [16], 3.9; in assay [17], 8.95; in assay [18] it was 4.06. The PBM binding z-score was found to be 4.33 in assay [19] and 2.93 in assay [20].
For the sequence GCTGCTAGGACAACTGATGGTCAGCTAAAGCTCG, the PBM binding z-score in [1] is -0.547; in assay [2], -0.859; in [3] it was -0.672; in assay [4], -1.14; in assay [5], -1.05; in assay [6] it was -1.94. Besides, the PBM binding z-score in assay [7] is -0.0624; in [8], -0.895; in [9], -0.952; in assay [10], -1.12; in assay [11] it was 0.688; in assay [12], -0.573. The PBM binding z-score is -1.55 in assay [13]; -1.57 in assay [14]; -1.24 in [15]; -1.1 in assay [16]; -1.66 in assay [17]; -1.08 in assay [18]. Besides, the PBM binding z-score in assay [19] is -1.4; in assay [20] it was 0.341.
For the sequence TCTGCTAGATCAACGATGGTCAGCTAATCTGCTA, the PBM binding z-score is -1.43 in [1]; -0.641 in assay [2]; -1.29 in assay [3]; -0.993 in [4]; -1.05 in assay [5]; -0.231 in assay [6]. The PBM binding z-score in assay [7] was -0.175; in [8], 0.492; in assay [9], 1.39; in assay [10], 1.14; in assay [11] it was 0.608; in [12] it was -0.401. The PBM binding z-score in [13] is -0.179; in assay [14] it was -0.566; in [15], -1.56; in [16], -0.434; in assay [17], -1.18; in assay [18], -0.57. Besides, the results for the PBM binding z-score in assay [19] and in assay [20] were -1.3 and -0.346, respectively.
Take GTACCAAGGTCAATAGGTCGTTGATGAGTAGGCG: the PBM binding z-score in assay [1] was found to be 6.19; in assay [2] it was 4.5; in assay [3] it was 0.864; in [4] it was 3.74; in assay [5], 0.614; in assay [6], 5.37. For the same sequence, the PBM binding z-score in [7] came out at 5.15; in assay [8] it was 5.05; in assay [9] it was 2.14; in assay [10], 4.13; in assay [11] it was 2.92; in assay [12], 4.42. The PBM binding z-score in assay [13] is -0.00557; in assay [14] it was 0.159; in assay [15] it was 2.8; in [16], 4.09; in [17] it was 0.916; in [18], 4.91. Also, the PBM binding z-score is 0.768 in [19] and 5.2 in assay [20].
As to ACAGACAGGTGAGTGAAGGGAACTCAGCTGGACG, the PBM binding z-score is 0.599 in assay [1]; 0.176 in [2]; -0.538 in assay [3]; -0.538 in assay [4]; -0.387 in assay [5]; -0.171 in assay [6]. Further, the PBM binding z-score in assay [7] was 0.513; in [8], -0.458; in [9], -0.652; in assay [10], -0.465; in assay [11] it was 0.124; in assay [12] it was 0.352. Moreover, the PBM binding z-score in [13] was -0.265; in assay [14], -0.714; in assay [15], -0.397; in [16], -0.572; in assay [17] it was -0.37; in assay [18], -0.456. In addition, the PBM binding z-score in assay [19] is -0.307; in assay [20], 0.438.
